# Records with an inconclusive call do not appear. A number with no mark means an inactive call. Calls of active or inactive are those of the source. Calls come from the whole dose curve; as a rule, active = well fitted inhibition curve with a large enough effect; inconclusive = small, poorly fitted or top-dose-only effect; inactive = flat fitted curve, though single readings scatter.
# Target: Glutathione peroxidase 1 (Homo sapiens) (UniProt P07203)
# Experiment: Primary qHTS Assay for Inhibitors of Recombinant Selenoprotein Glutathione Peroxidase 1 (GPX1) (AID 1845191); note: nearly all actives have a fitted effect of over 65% in size
# Settings: recombinant GPX1, GR-coupled NADPH fluorescence, 15 min; series mostly up to 48.8 µM; activity, negative = inhibition: at the top concentration
# Summary of the method: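 GPX1 10 nM, GR 100 nM, GSH 1 mM, NADPH 0.5 mM, CHP 0.5 mM (final). 30-min cpd preincubation, RT. Ex340/Em450 read t=0, t=15 min.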
# % is set by controls: 0 for no effect and ±100 for the full control effect; potency is the fitted concentration of half-maximal effect.
# Glutathione peroxidase 1 (Homo sapiens), sequence (P07203 whole entry, looked up): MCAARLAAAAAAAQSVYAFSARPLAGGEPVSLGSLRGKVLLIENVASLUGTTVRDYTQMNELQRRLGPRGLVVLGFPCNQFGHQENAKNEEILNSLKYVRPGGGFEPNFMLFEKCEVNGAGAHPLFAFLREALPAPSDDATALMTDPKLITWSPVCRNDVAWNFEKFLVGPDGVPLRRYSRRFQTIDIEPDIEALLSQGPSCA
SMILES,"activity, negative = inhibition",outcome,Potency
CC(C)(C)c1ccc2c(S(=O)(=O)O)c(C(C)(C)C)ccc2c1,4.57%,,
C=C[C@]1(C)C[C@@H](OC(=O)CSCCN(CC)CC)[C@]2(C)[C@H](C)CC[C@]3(CCC(=O)[C@H]32)[C@@H](C)[C@@H]1O,,inactive,
CC[C@H]1OC(=O)[C@H](C)[C@@H](O[C@H]2C[C@@](C)(OC)[C@@H](O)[C@H](C)O2)[C@H](C)[C@@H](O[C@@H]2O[C@H](C)C[C@H](N(C)C)[C@H]2O)[C@](C)(O)C[C@@H](C)CN(C)[C@H](C)[C@@H](O)[C@]1(C)O,,,inactive
CS(=O)(=O)c1ccc([C@@H](O)[C@@H](COC(=O)CN)NC(=O)C(Cl)Cl)cc1,-12.6%,,
CC1(O)CCC(C(C)(C)O)CC1 (centres undefined),2.62%,,
NC(=O)OCC(O)COc1ccc(Cl)cc1 (centres undefined),-13.2%,,
FCOC(C(F)(F)F)C(F)(F)F,,inactive,
CN(C)CCOc1ccc(/C(=C(/CCCl)c2ccccc2)c2ccccc2)cc1,,,inactive
CO[C@H]1O[C@@H]2O[C@@]3(C)CC[C@H]4[C@H](C)CC[C@@H]([C@H]1C)[C@@]24OO3,,,inactive
O=S(=O)(O)CCCS(=O)(=O)O,-20.8%,,
C=C(C)C1CC=C(C)CC1 (centres undefined),-13.6% [at 98.3 µM],,
CCOC(=O)c1c[nH]c2cc(OCC(C)C)c(OCC(C)C)cc2c1=O,-15.1%,,
Nc1nc(/C(=C/CC(=O)O)C(=O)N[C@@H]2C(=O)N3C(C(=O)O)=CCS[C@H]23)cs1,,,9.04 µM (active)
O=C(OCc1ccccc1)c1ccc(O)cc1,-12.7%,,
O=[N+]([O-])c1c(Cl)cccc1-c1c[nH]cc1Cl,,inactive,
CC(CC=O)CCCC(C)(C)O (centres undefined),-13.6%,,
FC(F)(F)C(F)(F)C(F)(F)C(F)(F)C(F)(F)C(F)(F)F,-3.83%,,

SMILES,"activity, negative = inhibition",outcome,Potency
CCOC(=O)C1=C(COCCN)NC(C)=C(C(=O)OC)C1c1ccccc1Cl (centres undefined),-30.3%,,
CCCCCCCCCCCCCC(=O)OCC(COP(=O)([O-])OCC[N+](C)(C)C)OC(=O)CCCCCCCCCCCCC (centres undefined),,inactive,
CN1CCN(C(c2ccccc2)c2ccc(Cl)cc2)CC1 (centres undefined),-27.7%,,
CC(C)c1nc(N(C)S(C)(=O)=O)nc(-c2ccc(F)cc2)c1/C=C/C(O)CC(O)CC(=O)O (centres undefined),,,inactive
CCC(O)c1ccccc1 (centres undefined),-0.515%,,
C=CC[N+]1([C@H]2C[C@H]3[C@@H]4CC[C@H]5C[C@H](O)[C@@H](N6CCOCC6)C[C@]5(C)[C@H]4CC[C@]3(C)[C@H]2OC(C)=O)CCCC1,,,inactive
Cc1cccc(C)c1NC(=O)C1CCCCN1C (centres undefined),,inactive,
COc1ccc2c(=O)c(C)c(-c3ccccc3)oc2c1CN(C)C,-17.1%,,
CCCOc1cc(N)ccc1C(=O)OCCN(CC)CC,,inactive,
CC(C)CCCC(C)NC(C)C (centres undefined),-0.73%,,
CO/N=C(\C(=O)N[C@@H]1C(=O)N2C(C(=O)O)=C(CSc3nnnn3C)CS[C@H]12)c1csc(N)n1,,,11.4 µM (active)
O=C(O)CCC/C=C\C[C@@H]1[C@@H](/C=C/[C@@H](O)COc2cccc(Cl)c2)[C@H](O)C[C@@H]1O,-34.2%,,
CCCC(=O)Nc1c(I)cc(I)c(CC(CC)C(=O)O)c1I (centres undefined),3.13%,,
CCCCC[C@H](O)/C=C/[C@@H]1[C@H]2C/C(=C/CCCC(=O)O)O[C@H]2C[C@H]1O,,inactive,
CCCc1nc(C(C)(C)O)c(C(=O)OCc2oc(=O)oc2C)n1Cc1ccc(-c2ccccc2-c2nn[nH]n2)cc1,-9.06%,,
O=P(O)(O)OP(=O)(O)O,-2.16%,,
CC(/C=C/C=C(\C)C(=O)O[C@@H]1O[C@H](CO[C@@H]2O[C@H](CO)[C@@H](O)[C@H](O)[C@H]2O)[C@@H](O)[C@H](O)[C@H]1O)=C\C=C\C=C(C)\C=C\C=C(/C)C(=O)O[C@@H]1O[C@H](CO[C@@H]2O[C@H](CO)[C@@H](O)[C@H](O)[C@H]2O)[C@@H](O)[C@H](O)[C@H]1O,-15.4%,,

# — PubChem BioAssay (NCATS)
